# Data published in ChEMBL document CHEMBL2218924, “A broad activity screen in support of a chemogenomic map for kinase signalling research and drug discovery” (Biochem J, 2013).
# Columns and labels:
# [1] = biological target: Death-associated protein kinase 1 (Homo sapiens) (UniProt P53355); conditions: at 10 µM
# [2] = biological target: Death-associated protein kinase 2 (Homo sapiens) (UniProt Q9UIK4); conditions: at 1 µM
# [3] = biological target: Death-associated protein kinase 2 (Homo sapiens) (UniProt Q9UIK4); conditions: at 10 µM
# [4] = biological target: T1, Serine/threonine-protein kinase DCLK2 (Homo sapiens) (UniProt Q8N568); conditions: at 1 µM
# T1 sequence (whole entry): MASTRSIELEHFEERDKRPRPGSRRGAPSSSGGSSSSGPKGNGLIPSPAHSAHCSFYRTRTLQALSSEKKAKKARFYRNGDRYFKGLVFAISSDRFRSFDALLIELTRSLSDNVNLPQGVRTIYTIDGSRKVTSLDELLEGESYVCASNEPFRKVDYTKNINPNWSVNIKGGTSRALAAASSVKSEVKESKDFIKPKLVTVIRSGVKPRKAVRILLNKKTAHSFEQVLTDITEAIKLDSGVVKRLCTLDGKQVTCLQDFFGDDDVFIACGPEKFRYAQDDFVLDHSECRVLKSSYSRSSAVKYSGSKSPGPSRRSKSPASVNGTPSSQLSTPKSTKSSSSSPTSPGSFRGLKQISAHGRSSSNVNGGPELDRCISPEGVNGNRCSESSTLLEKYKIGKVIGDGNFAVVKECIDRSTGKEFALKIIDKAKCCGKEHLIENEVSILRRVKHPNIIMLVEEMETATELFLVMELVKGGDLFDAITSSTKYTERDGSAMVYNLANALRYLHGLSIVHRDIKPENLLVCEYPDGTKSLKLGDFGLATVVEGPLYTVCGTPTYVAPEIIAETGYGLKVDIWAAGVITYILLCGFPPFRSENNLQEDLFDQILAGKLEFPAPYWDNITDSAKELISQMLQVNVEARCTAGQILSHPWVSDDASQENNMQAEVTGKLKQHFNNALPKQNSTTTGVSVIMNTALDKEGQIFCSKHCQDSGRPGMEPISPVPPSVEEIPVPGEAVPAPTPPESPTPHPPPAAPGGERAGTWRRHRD
# [5] = biological target: T1, Serine/threonine-protein kinase DCLK2 (Homo sapiens); conditions: at 10 µM
# [6] = biological target: T2, Discoidin domain-containing receptor 2 (Homo sapiens) (UniProt Q16832); conditions: at 1 µM
# T2 sequence (whole entry): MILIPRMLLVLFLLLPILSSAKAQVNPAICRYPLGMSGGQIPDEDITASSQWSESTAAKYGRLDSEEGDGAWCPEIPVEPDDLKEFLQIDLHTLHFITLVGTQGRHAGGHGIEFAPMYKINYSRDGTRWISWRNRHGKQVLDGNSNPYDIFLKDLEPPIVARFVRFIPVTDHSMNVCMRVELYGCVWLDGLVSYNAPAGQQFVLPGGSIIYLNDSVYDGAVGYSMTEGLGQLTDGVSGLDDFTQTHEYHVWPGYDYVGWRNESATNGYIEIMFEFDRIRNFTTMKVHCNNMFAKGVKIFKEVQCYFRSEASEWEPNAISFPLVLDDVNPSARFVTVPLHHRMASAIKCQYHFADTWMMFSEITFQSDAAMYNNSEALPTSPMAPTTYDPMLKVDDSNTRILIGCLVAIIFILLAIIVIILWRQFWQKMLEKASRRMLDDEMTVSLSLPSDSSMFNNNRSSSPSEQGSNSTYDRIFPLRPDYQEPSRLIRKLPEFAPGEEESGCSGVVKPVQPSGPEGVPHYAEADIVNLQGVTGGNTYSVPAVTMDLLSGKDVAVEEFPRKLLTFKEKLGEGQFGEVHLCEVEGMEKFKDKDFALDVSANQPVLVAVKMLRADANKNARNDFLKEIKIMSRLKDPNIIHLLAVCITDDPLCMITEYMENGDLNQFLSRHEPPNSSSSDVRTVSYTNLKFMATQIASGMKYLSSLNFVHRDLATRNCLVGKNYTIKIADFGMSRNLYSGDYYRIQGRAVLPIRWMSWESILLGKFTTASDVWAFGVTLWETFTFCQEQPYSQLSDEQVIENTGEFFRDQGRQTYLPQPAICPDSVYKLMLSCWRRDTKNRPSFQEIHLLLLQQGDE
# [7] = biological target: T2, Discoidin domain-containing receptor 2 (Homo sapiens); conditions: at 10 µM
# [8] = biological target: T3, Myotonin-protein kinase (Homo sapiens) (UniProt Q09013); conditions: at 1 µM
# T3 sequence (whole entry): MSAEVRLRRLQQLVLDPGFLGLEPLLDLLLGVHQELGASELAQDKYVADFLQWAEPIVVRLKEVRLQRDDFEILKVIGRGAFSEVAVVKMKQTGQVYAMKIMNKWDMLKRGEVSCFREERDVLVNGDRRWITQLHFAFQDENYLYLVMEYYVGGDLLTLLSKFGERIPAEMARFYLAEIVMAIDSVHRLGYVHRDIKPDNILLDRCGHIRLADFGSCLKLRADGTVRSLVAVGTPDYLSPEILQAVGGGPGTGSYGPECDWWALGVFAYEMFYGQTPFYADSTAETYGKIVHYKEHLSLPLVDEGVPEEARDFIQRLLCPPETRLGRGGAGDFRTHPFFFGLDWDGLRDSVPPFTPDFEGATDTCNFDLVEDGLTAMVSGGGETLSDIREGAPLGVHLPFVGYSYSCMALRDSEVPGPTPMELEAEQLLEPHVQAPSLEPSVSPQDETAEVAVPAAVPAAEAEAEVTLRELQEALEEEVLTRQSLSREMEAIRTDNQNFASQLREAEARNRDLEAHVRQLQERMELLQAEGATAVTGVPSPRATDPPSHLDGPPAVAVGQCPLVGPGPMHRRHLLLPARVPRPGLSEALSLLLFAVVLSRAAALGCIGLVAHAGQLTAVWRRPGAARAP
# [9] = biological target: T3, Myotonin-protein kinase (Homo sapiens); conditions: at 10 µM
# [10] = biological target: T4, Serine/threonine-protein kinase 17A (Homo sapiens) (UniProt Q9UEE5); conditions: at 1 µM
# T4 sequence (whole entry): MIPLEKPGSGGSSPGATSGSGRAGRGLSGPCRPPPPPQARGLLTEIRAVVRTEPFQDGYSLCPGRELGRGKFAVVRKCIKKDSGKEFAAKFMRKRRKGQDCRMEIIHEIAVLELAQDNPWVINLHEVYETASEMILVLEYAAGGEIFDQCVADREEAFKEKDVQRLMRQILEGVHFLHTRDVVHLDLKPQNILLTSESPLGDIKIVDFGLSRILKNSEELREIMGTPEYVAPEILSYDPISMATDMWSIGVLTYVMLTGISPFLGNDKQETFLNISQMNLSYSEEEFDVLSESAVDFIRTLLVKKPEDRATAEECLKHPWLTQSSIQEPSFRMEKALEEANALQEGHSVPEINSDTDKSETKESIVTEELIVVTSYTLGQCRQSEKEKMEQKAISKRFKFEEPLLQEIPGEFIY
# [11] = biological target: T4, Serine/threonine-protein kinase 17A (Homo sapiens); conditions: at 10 µM
# [12] = biological target: T5, Dual specificity tyrosine-phosphorylation-regulated kinase 2 (Homo sapiens) (UniProt Q92630); conditions: at 1 µM
# T5 sequence (whole entry): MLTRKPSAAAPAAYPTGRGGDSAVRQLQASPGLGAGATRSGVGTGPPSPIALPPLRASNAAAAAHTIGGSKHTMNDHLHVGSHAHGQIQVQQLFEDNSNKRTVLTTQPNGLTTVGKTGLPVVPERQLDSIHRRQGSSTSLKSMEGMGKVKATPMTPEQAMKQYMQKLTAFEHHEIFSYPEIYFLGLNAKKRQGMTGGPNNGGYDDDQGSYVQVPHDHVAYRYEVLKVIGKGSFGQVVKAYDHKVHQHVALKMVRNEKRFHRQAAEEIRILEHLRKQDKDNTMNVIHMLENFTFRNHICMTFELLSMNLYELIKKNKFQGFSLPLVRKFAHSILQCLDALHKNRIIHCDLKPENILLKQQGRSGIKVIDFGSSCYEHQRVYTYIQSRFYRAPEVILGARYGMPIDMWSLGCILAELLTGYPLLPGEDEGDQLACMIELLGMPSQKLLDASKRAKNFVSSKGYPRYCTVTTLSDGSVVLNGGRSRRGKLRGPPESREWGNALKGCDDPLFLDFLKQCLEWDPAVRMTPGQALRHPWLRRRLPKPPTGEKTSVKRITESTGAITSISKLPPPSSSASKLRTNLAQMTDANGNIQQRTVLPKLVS
# [13] = biological target: T5, Dual specificity tyrosine-phosphorylation-regulated kinase 2 (Homo sapiens); conditions: at 10 µM
# [14] = biological target: T6, Ephrin type-A receptor 1 (Homo sapiens) (UniProt P21709); conditions: at 1 µM
# T6 sequence (whole entry): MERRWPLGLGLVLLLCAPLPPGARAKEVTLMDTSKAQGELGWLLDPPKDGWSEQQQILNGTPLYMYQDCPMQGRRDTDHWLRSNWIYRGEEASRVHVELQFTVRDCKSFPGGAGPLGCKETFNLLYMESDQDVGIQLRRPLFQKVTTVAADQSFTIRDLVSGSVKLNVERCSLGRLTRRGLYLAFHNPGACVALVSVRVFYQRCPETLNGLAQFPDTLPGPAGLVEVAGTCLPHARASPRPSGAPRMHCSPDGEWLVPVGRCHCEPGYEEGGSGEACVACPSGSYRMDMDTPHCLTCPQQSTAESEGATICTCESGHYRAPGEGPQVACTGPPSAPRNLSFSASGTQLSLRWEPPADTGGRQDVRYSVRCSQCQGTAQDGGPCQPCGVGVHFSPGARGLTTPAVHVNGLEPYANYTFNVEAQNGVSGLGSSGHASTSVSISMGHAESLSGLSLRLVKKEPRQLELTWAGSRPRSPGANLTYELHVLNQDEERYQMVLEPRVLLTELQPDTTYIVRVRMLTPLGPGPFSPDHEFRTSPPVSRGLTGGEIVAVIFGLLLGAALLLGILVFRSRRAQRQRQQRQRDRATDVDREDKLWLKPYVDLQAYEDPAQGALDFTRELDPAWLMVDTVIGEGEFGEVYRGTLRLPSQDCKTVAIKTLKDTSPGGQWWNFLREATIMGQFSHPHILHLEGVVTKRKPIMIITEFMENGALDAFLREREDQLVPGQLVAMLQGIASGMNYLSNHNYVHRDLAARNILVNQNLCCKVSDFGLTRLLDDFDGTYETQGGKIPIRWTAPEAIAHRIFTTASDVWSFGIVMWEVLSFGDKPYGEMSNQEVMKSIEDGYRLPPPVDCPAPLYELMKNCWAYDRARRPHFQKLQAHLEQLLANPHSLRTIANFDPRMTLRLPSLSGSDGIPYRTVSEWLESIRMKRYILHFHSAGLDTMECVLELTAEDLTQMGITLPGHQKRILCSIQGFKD
# [15] = biological target: T6, Ephrin type-A receptor 1 (Homo sapiens); conditions: at 10 µM
# [16] = biological target: Ephrin type-A receptor 2 (Homo sapiens) (UniProt P29317); conditions: at 1 µM
# Chain of Ephrin type-A receptor 2 (Homo sapiens) (P29317 whole entry): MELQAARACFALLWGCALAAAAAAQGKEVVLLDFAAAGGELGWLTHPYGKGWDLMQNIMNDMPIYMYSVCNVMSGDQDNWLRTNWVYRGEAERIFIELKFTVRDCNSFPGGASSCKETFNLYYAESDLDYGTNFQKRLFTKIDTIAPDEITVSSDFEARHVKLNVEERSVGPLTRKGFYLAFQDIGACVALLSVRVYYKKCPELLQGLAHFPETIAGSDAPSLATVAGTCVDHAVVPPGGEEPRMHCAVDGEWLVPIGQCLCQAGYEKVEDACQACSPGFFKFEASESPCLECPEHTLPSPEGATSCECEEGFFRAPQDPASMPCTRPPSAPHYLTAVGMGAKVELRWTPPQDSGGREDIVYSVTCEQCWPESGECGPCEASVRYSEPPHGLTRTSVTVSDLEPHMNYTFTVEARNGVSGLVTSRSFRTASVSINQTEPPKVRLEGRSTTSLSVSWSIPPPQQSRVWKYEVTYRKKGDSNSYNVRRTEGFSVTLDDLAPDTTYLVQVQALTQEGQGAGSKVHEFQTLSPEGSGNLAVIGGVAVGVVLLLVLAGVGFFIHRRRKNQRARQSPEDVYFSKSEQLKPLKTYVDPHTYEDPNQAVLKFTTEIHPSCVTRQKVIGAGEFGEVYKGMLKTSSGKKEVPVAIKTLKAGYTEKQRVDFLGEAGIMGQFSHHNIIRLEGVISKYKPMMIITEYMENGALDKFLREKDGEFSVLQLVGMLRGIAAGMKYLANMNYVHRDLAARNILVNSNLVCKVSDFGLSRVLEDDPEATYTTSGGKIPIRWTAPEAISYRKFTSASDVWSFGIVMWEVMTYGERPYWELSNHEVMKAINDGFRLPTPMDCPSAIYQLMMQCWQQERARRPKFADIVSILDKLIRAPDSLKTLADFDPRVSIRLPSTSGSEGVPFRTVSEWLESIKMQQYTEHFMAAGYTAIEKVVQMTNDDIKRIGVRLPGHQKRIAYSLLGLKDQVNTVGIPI
# [17] = biological target: Ephrin type-A receptor 2 (Homo sapiens) (UniProt P29317); conditions: at 10 µM
# [18] = biological target: T7, Ephrin type-A receptor 3 (Homo sapiens) (UniProt P29320); conditions: at 1 µM
# T7 sequence (whole entry): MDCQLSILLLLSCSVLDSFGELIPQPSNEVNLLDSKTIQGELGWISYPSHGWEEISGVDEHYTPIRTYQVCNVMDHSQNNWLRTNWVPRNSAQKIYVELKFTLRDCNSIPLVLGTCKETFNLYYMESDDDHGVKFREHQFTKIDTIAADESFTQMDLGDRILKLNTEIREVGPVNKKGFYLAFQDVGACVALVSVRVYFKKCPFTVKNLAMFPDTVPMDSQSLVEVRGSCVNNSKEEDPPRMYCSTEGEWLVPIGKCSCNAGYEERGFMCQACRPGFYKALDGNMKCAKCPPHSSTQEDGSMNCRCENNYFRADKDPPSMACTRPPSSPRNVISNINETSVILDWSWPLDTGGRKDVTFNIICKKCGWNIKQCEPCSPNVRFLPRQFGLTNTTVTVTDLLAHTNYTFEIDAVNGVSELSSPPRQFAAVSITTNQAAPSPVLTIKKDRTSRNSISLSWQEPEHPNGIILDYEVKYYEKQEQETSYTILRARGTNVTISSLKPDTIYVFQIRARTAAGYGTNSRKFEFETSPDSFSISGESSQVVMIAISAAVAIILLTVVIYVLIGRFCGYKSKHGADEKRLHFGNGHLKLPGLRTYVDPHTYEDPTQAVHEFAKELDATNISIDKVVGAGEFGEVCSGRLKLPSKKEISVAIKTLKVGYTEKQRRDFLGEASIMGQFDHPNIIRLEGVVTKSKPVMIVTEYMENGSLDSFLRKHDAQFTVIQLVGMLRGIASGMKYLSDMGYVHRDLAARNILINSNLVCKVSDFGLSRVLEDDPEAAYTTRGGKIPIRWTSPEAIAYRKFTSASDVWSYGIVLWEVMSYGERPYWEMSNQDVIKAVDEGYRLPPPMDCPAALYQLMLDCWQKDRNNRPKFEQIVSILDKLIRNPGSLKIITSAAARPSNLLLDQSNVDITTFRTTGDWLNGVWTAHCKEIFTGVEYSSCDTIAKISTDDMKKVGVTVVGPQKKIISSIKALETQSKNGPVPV
# Chain of Death-associated protein kinase 2 (Homo sapiens) (Q9UIK4 whole entry, looked up): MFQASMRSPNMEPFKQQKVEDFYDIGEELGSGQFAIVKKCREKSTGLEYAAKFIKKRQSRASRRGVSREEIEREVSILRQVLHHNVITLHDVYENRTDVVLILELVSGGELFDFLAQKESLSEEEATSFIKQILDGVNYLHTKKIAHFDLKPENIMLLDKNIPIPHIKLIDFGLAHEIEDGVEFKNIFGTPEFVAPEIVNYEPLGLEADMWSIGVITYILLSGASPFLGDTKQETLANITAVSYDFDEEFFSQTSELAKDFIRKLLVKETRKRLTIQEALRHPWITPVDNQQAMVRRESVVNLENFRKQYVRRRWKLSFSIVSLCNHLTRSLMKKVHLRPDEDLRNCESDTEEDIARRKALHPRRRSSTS
# Chain of Death-associated protein kinase 1 (Homo sapiens) (P53355 whole entry, looked up): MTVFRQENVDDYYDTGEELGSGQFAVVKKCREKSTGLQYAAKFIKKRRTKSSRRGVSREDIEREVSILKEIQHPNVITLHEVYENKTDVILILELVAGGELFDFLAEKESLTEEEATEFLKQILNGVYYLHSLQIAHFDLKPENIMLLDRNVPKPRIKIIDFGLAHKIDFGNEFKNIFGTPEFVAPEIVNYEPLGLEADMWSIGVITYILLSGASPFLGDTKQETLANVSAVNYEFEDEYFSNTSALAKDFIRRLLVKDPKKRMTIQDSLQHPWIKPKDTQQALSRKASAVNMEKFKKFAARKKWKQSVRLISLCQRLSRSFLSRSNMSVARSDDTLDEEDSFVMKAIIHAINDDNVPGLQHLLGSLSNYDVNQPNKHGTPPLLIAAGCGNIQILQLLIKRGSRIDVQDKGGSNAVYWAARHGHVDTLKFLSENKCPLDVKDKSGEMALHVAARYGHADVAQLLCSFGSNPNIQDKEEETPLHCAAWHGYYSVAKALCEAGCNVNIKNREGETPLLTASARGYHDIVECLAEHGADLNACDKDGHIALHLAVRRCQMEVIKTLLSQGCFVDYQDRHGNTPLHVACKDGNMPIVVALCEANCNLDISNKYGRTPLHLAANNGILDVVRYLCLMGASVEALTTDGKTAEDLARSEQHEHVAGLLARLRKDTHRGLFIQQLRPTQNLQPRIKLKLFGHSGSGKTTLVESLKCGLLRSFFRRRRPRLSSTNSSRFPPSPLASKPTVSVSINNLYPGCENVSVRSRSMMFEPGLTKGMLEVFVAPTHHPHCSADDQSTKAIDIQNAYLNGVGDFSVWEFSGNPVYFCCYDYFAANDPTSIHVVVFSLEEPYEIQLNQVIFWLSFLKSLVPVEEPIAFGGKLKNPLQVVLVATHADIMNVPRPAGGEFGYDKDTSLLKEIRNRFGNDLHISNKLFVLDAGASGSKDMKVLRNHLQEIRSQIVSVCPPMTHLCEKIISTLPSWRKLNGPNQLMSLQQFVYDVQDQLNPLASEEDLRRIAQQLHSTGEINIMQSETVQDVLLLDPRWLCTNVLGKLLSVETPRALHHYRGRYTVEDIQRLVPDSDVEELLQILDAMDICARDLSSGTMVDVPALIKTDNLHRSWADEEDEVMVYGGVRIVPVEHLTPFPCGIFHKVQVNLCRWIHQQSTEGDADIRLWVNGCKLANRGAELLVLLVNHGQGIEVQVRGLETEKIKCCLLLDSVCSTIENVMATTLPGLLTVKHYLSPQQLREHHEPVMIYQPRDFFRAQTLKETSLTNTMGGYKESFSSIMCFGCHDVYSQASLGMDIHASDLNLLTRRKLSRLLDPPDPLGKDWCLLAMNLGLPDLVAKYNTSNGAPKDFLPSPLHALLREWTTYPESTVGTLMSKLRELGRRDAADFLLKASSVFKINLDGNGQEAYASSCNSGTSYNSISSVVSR
SMILES,residual activity [1] [%],residual activity [2] [%],residual activity [3] [%],residual activity [4] [%],residual activity [5] [%],residual activity [6] [%],residual activity [7] [%],residual activity [8] [%],residual activity [9] [%],residual activity [10] [%],residual activity [11] [%],residual activity [12] [%],residual activity [13] [%],residual activity [14] [%],residual activity [15] [%],residual activity [16] [%],residual activity [17] [%],residual activity [18] [%]
O=Nc1c(-c2c(O)[nH]c3ccccc23)[nH]c2ccccc12,67,73,23,119,74,94,87,109,83,6,4,79,20,55,61,61,16,58
COc1cc2ncnc(Nc3ccc(O)c(Br)c3)c2cc1OC,76,–,77,73,96,90,55,105,116,77,18,48,10,35,8,90,30,79
